The source of these data is the supplement of paper PMC7366291.

What all share (details): 25 µM; exposure: 24-48 hpf
Assay [1] relates to Danio rerio Tg(wt1b:EGFP) embryo, pronephros. The experiment in a line: glomerular separation, fold change vs DMSO control; higher = glomeruli further apart (abnormal). In short, it runs like this:
(§1)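 Each feature value is a fold change relative to the mean of same-day DMSO-treated embryos. Embryos of the Tg(wt1b:EGFP) zebrafish line, dechorionated, received 25 μM compound in 0.5% DMSO from 24 to 48 hpf at 28.5°C, in HEPES-buffered E3 with 0.003% PTU. Distances and angles were computed by a Fiji macro from 16 manually set reference points on maximum projections of dorsal pronephros images, and values beyond 2 SD of the feature mean were removed.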

Assay [2] shares this test system. The experiment in a line: glomerular width (mean of left and right), fold change vs DMSO control; higher = wider glomerulus. Summed up:
as §1

Assay [3] shares this test system. Kind of assay: fraction of imaged embryos annotated as normal kidney; higher = less nephrotoxic; extreme values may be limits of the assay. Summed up:
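The read-out is the proportion of embryos in each treatment manually annotated as normal-kidney. Exposure ran from 24 to 48 hpf at 28.5°C in 12-well plates, using dechorionated Tg(wt1b:EGFP) zebrafish embryos in 5 mM HEPES-buffered E3 with 0.003% PTU, 0.5% DMSO and 25 μM compound. For imaging, larvae were anaesthetised with tricaine, positioned dorsally in agarose-filled 96-well plates and captured by widefield fluorescence (470 nm, 10 z-slices), with scoring done on maximum projections.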

The test system is the same in assay [4]. Kind of assay: pronephric angle neck segment to proximal convoluted tubule (mean of left and right), fold change vs DMSO control; higher = larger pronephric angle. Summed up: as §1

The structures appear in SMILES notation. Structures can show the parent of a compound that is named as a salt. ± gives the standard deviation or the standard deviation of the averaged measurements.

For the compound `Nc1ccn([C@@H]2O[C@H](CO)[C@@H](O)C2(F)F)c(=O)n1` [Gemcitabine], the glomerular separation in assay [1] turned out to be 0.851 ± 0.34. Also, the glomerular width in assay [2] turned out to be 0.99 ± 0.053. In addition, in assay [3], the “fraction of imaged embryos annotated as normal kidney” value (“fraction of imaged embryos annotated” below) turned out to be 0.917. Besides, the “pronephric angle neck segment” value in assay [4] was determined as 1.03 ± 0.039.
The corresponding values for `Cc1cc(=O)n(-c2ccccc2)n1C` [Antipyrine] are 1 ± 0.28, 0.98 ± 0.024, 0.667 and 1 ± 0.043.
The corresponding values for `CCCCC1C(=O)N(c2ccccc2)N(c2ccccc2)C1=O` [Phenylbutazone] are 5.01 ± 1.6, 0.552 ± 0.0084, 0 and 1.67 ± 0.032.
The corresponding values for `Cc1cn([C@H]2C=C[C@@H](CO)O2)c(=O)[nH]c1=O` [Stavudine] are 0.929 ± 0.3, 0.874 ± 0.0014, 1 and 0.9729 ± 0.00098.
Turning to `C[C@@H](O)[C@H]1C(=O)N2C(C(=O)O)=C(SCCNC=N)C[C@H]12` [Imipenem], the glomerular separation in assay [1] amounted to 0.805 ± 0.16. The compound also registered a glomerular width in assay [2] of 1.091 ± 0.01. The “fraction of imaged embryos annotated” value in assay [3] stood at 1. The “pronephric angle neck segment” value in assay [4] stood at 0.951 ± 0.015.
The corresponding values for `CN/C(=N\CCSCc1nc[nH]c1C)NC#N` [Cimetidine] are 1.02 ± 0.34, 1.051 ± 0.0067, 0.917 and 0.926 ± 0.062.
The corresponding values for `CN1CCC(=C2c3ccccc3CCc3sccc32)CC1` [Pizotifen malate] are 1.26 ± 0.48, 0.84842 ± 0.00054, 1 and 1.06 ± 0.0029.
As for `CO[C@@H]1[C@@H](O[C@@H]2O[C@H](C)[C@@H](O[C@H]3C[C@@](C)(O)[C@@H](OC(=O)CC(C)C)[C@H](C)O3)[C@H](N(C)C)[C@H]2O)[C@@H](CC=O)C[C@@H](C)[C@@H](O)/C=C/C=C/C[C@@H](C)OC(=O)C[C@H]1OC(C)=O` [Josamycin], in assay [1], the glomerular separation was found to be 1.16 ± 0.39. The compound further came in with a glomerular width in assay [2] of 1.13 ± 0.093. Also, the “fraction of imaged embryos annotated” value in assay [3] stood at 0.909. Moreover, the “pronephric angle neck segment” value in assay [4] amounted to 1.0423 ± 0.00028.
The corresponding values for `CC[C@H]1OC(=O)[C@H](C)[C@@H](O[C@H]2C[C@@](C)(OC)[C@@H](O)[C@H](C)O2)[C@H](C)[C@@H](O[C@@H]2O[C@H](C)C[C@H](N(C)C)[C@H]2O)[C@](C)(O)C[C@@H](C)/C(=N\OCOCCOC)[C@H](C)[C@@H](O)[C@]1(C)O` [Roxithromycin] are 0.811 ± 0.45, 1 ± 0.014, 0.75 and 1.02 ± 0.03.
The corresponding values for `NC(=O)NC1NC(=O)NC1=O` (configuration not stated) [Allantoin] are 0.881 ± 0.25, 0.9104 ± 0.001, 0.917 and 0.981 ± 0.024.
With `CCN(CC)C(=S)SSC(=S)N(CC)CC` [Disulfiram], the glomerular separation in assay [1] is 3.4 ± 1.9. In assay [2], this compound registered a glomerular width of 0.458 ± 0.05. Further, the “fraction of imaged embryos annotated” value in assay [3] is 0. In addition, the “pronephric angle neck segment” value in assay [4] stood at 1.7 ± 0.043.
The corresponding values for `CC(C)[N+](C)(CCOC(=O)C1c2ccccc2Oc2ccccc21)C(C)C` [Propantheline bromide] are 1.29 ± 0.47, 0.966 ± 0.062, 0.667 and 0.942 ± 0.01.
The corresponding values for `CN(C)CCOC(c1ccc(Cl)cc1)c1ccccn1` (configuration not stated) [Carbinoxamine maleate salt] are 0.746 ± 0.34, 0.999 ± 0.048, 0.9 and 1.01 ± 0.026.
The corresponding values for `CC(C)c1nc(CN(C)C(=O)N[C@H](C(=O)N[C@@H](Cc2ccccc2)C[C@H](O)[C@H](Cc2ccccc2)NC(=O)OCc2cncs2)C(C)C)cs1` [Ritonavir] are 1.18 ± 0.61, 0.961 ± 0.094, 1 and 1.02 ± 0.033.
`COc1cc(NS(=O)(=O)c2ccc(N)cc2)ncn1` [Sulfamonomethoxine] gave a glomerular separation in assay [1] of 0.898 ± 0.44. Besides, the glomerular width in assay [2] turned out to be 0.946 ± 0.055. For the same compound, in assay [3], the “fraction of imaged embryos annotated” value came out at 0.833. For the same compound, the “pronephric angle neck segment” value in assay [4] was 0.927 ± 0.096.
The corresponding values for `O=c1[nH]cnc2c1ncn2[C@H]1CC[C@@H](CO)O1` [Didanosine] are 1.24 ± 0.56, 1.06 ± 0.052, 0.7 and 0.972 ± 0.041.
The corresponding values for `CNCC[C@@H](Oc1cccc2ccccc12)c1cccs1` [(R)-Duloxetine hydrochloride] are 1.15 ± 0.49, 1.046 ± 0.0076, 1 and 0.986 ± 0.044.
The corresponding values for `Cc1ncc([N+](=O)[O-])n1CC(C)O` (configuration not stated) [Secnidazole] are 0.775 ± 0.29, 0.9842 ± 0.0045, 0.833 and 0.9777 ± 0.0024.
On to `CC(C)COCC(CN(Cc1ccccc1)c1ccccc1)N1CCCC1` (configuration not stated) [Bepridil hydrochloride], for which the glomerular separation in assay [1] was 0.94 ± 0.41. Further, the glomerular width in assay [2] came to 1.03 ± 0.03. In addition, the “fraction of imaged embryos annotated” value in assay [3] was determined as 0.818. In assay [4], the “pronephric angle neck segment” value is 0.993 ± 0.033.
The corresponding values for `NC(=O)c1ccc[n+]([C@@H]2O[C@H](COP(=O)([O-])OP(=O)(O)OC[C@H]3O[C@@H](n4cnc5c(N)ncnc54)[C@H](O)[C@@H]3O)[C@@H](O)[C@H]2O)c1` [Nadide] are 0.955 ± 0.26, 1.0386 ± 0.00057, 0.75 and 0.9494 ± 0.0036.
The corresponding values for `CN1[C@@H]2CC[C@H]1C[C@@H](OC(=O)c1c[nH]c3ccccc13)C2` [Tropisetron hydrochloride] are 1.8 ± 0.91, 1.02 ± 0.051, 0.667 and 1.06 ± 0.067.
Consider `CC1CC(OC(=O)c2ccccc2O)CC(C)(C)C1` (configuration not stated) [Homosalate], for which the glomerular separation in assay [1] was found to be 0.865 ± 0.19. In assay [2], the glomerular width was 0.8777 ± 0.0016. The “fraction of imaged embryos annotated” value in assay [3] worked out at 0.667. Also, the “pronephric angle neck segment” value in assay [4] turned out to be 1.15 ± 0.044.
The corresponding values for `Cn1c(=O)c2c(ncn2CC2OCCO2)n(C)c1=O` [Doxofylline] are 1.55 ± 0.87, 0.971 ± 0.021, 0.917 and 1.03 ± 0.03.
The corresponding values for `CC(C)NC(=N)NC(=N)Nc1ccc(Cl)cc1` [Proguanil hydrochloride] are 1.2 ± 0.52, 0.978 ± 0.0098, 0.917 and 1.02 ± 0.054.
The corresponding values for `CCOc1ccccc1OC(c1ccccc1)C1CNCCO1` (configuration not stated) [Reboxetine mesylate] are 1.16 ± 0.43, 1 ± 0.077, 0.909 and 0.99 ± 0.0046.
With `CCCN(CCC)C(=O)C(CCC(=O)O)NC(=O)c1ccccc1` (configuration not stated) [Proglumide], the glomerular separation in assay [1] was 0.949 ± 0.28. Besides, the glomerular width in assay [2] is 1.07 ± 0.049. For the same compound, the “fraction of imaged embryos annotated” value in assay [3] amounted to 0.917. Also, in assay [4], the “pronephric angle neck segment” value is 1.037 ± 0.006.
The corresponding values for `OC(c1cc(C(F)(F)F)nc2c(C(F)(F)F)cccc12)C1CCCCN1` (configuration not stated) [Mefloquine hydrochloride] are 1.17 ± 0.51, 1.01 ± 0.019, 0.667 and 1.017 ± 0.0068.
The corresponding values for `O=C1CN(/N=C/c2ccc([N+](=O)[O-])o2)C(=O)N1` [Nitrofurantoin] are 0.915 ± 0.35, 1.04 ± 0.012, 0.833 and 0.968 ± 0.015.
